# PubChem BioAssay AID602399 (Sanford-Burnham Center for Chemical Genomics, 2012)
# Where “and” joins values, the source holds several entries; their conditions need not be identical. Identical values can stand only once. The campaign covered roughly 360,000 compounds. About 2,800 (0.78%) were called active. Rule as the data show it: active = inhibition above about 26%; inactive = the rest. What follows is part of a selection rich in actives, with near analogues and random picks from the rest. The source holds several records for some structures; these can differ, active in one and inactive in another.
# Tested on: Nicotinate-nucleotide adenylyltransferase NadD (Staphylococcus aureus N315)
# Assay: S. aureus NadD enzyme activity blockers – biochemical, colorimetric, uHTS, primary screen (AID 602399)
# Conditions: purified NadD enzyme, colorimetric absorbance read-out; at 20 µM; stronger effect = higher value
row,Compound,inhibition
1,O=C(COC(=O)c1ccc(Oc2ccccc2)cc1)Nc1nnc(-c2ccccc2)o1,47.6% (active)
2,Oc1ccc(-c2cccc(-c3ccc(O)cc3)c2)cc1,0.612% (inactive)
3,CCOc1ccc(-c2n[nH]c(=S)n2/N=C/c2cc3c(cc2[N+](=O)[O-])OCO3)cc1,33.3% (active)
4,CC(=O)Nc1ccc(NC(=O)C(C)n2c3ccccc3c3nc(=O)cc(C)n32)cc1 (stereo not drawn),1.71% (inactive)
5,Cn1cncc1C#Cc1c(-c2ccsc2)sc2ccccc12,30% (active)
6,CC(=O)c1c(C)n([O-])c2ccccc2[n+]1=O,4.16% (inactive)
7,COc1cccc(/C=C/C(=O)Nc2ccc3c(c2)OCCO3)c1,-5.58% (inactive)
8,Cc1cc(O)c(Sc2ccccc2)c(=O)o1,-2.78% (inactive)
9,CC(C)C(=O)Nc1c2c(nn1-c1ccccc1)CSC2,-1.75% (inactive)
10,COc1ccc(S(=O)(=O)N2CCOC2CNC(=O)C(=O)NCc2ccncc2)cc1OC (stereo not drawn),-7.02% (inactive)
11,Cc1ccc(C(=O)NN(CCC#N)C2=NS(=O)(=O)c3ccccc32)cc1,2.03% (inactive)
12,Cc1ccc(NC(=O)CN(C)S(=O)(=O)c2cnc[nH]2)cc1C,-2.1% (inactive)
13,O=C(Nc1ccc(OCCO)cc1)c1csc([C@H]2C[C@H](O)[C@@H](CO)O2)n1,-8.65% (inactive)
14,COC(=O)CCCC1=CC2=CC(=O)C(C)(OC(=O)c3cccs3)C(=O)C2=CN1c1cccc(C#N)c1 (stereo not drawn),10.8% (inactive)
15,CN(Cc1nc2ccc(F)cc2[nH]1)Cc1nc(CC2CC2)no1,-3.27% (inactive)
16,CC(C)C(c1nnnn1C1CCCC1)N1CCN(c2ccccc2F)CC1 (stereo not drawn),-3.03% (inactive)
17,Cc1cc(NC(=O)COC(=O)/C=C/c2ccc(C)o2)no1,-5.17% (inactive)
18,CCOc1ccc(NC(=O)CCNC(=O)c2ccc(Br)cc2)cc1,-10.7% (inactive)
19,CSc1nsc(SC)c1NC(=O)OC1CCCCC1,-1.66% (inactive)
20,CS(=O)(=O)c1ccc2c(c1)SC1=NC(=O)/C(=C/c3ccco3)C(=N)N12,35% (active)
21,C=CCN1C(=O)C(Cc2ccc(OCC)cc2)SC1=Nc1ccc(C(=O)O)cc1 (stereo not drawn),-1.51% (inactive)
22,COC(C(=O)Nc1ccc(S(=O)(=O)Nc2ccc(C)c(C)c2)cc1)c1ccccc1 (stereo not drawn),-2.66% (inactive)

row,Compound,inhibition
1,CCN(CC)Cc1c(C(=O)N/N=C/c2cccc(OCc3ccc(F)cc3)c2)nnn1-c1nonc1N,13.1% (inactive)
2,CCCSc1nc2[nH]ncc2c(=O)[nH]1,0.611% (inactive)
3,Cc1cccc(-c2c(NC(=O)c3ccco3)oc3ccc(Cl)cc3c2=O)c1,-6.28% (inactive)
4,COc1ccc(-c2nc3cc(C)ccn3c2NC2CCCCC2)cc1SC1CCCCC1,17% (inactive) and 21% (inactive)
5,O=c1c([N+](=O)[O-])cccn1Cc1ccc(F)cc1Cl,-2.47% (inactive)
6,Cc1cc(C)nc(Nc2n[nH]c(-c3ccccc3N)n2)n1,-2.89% (inactive)
7,O=C(CCc1ccccc1Cl)Nc1ccc(S(=O)(=O)Nc2nccs2)cc1,-3.71% (inactive)
8,COCCN(C(=O)C(C)N1C(=O)c2ccccc2C1=O)c1c(N)n(CC(C)C)c(=O)[nH]c1=O (stereo not drawn),0.415% (inactive)
9,CC(=O)Nc1ccc(S(=O)(=O)N2CCN(S(=O)(=O)c3cccs3)CC2)cc1,0.0869% (inactive)
10,C#CCOCCOCCOCCNc1nc(N2CCOCC2)nc(N2CCN(C(=O)[C@H](Cc3ccc(O)cc3)n3cc(CCO)nn3)CC2)n1,-4.41% (inactive)
11,CCC(=O)Nc1ccc2c(c1)nc(CCN1CCN(c3ccccn3)CC1)n2C,-0.459% (inactive)
12,Cc1c(OC(C)C(=O)N[C@@H](Cc2ccccc2)C(=O)O)ccc2c3c(c(=O)oc12)CCCC3 (stereo partly drawn),3.9% (inactive)
13,O=C(Nc1ccc(S(=O)(=O)Nc2nccs2)cc1)c1cc(=O)[nH]c2ccccc12,-0.912% (inactive)
14,O=C(O)CCCCCCCCc1cn(CN2C(=O)c3ccccc3C2=O)nn1,1.47% (inactive)
15,COc1cc(C)c(C(C)C)cc1S(=O)(=O)n1ccnc1,-1.45% (inactive)
16,CCn1c(SCC(=O)N/N=C/C=C/c2ccccc2[N+](=O)[O-])nnc1-c1ccccc1,5.92% (inactive)
17,COc1cc(C(=O)Nn2c(O)c(C3=c4ccccc4=NC3=O)sc2=S)ccc1O,9.44% (inactive)
18,O=C(Nc1ccc(C(=O)O)cc1)/C(=C\c1ccccc1)NC(=O)c1ccc(Br)cc1,-2.9% (inactive)
19,Nc1ccc2nc3c(=O)[nH]c(=S)[nH]c3nc2c1,70.1% (active)
20,O=C(OCc1nnc(-c2ccccc2)o1)c1cc(=O)[nH]c2ccccc12,-0.542% (inactive)
21,C[C@H]1CC[C@]2(O[C@@H](CCO)C[C@@H](O)[C@@H]2O)O1,0.758% (inactive)
22,CCn1c(=O)cc(SCC(=O)NCc2ccc3c(c2)OCO3)c2ccccc21,1.73% (inactive)

row,Compound,inhibition
1,NC(c1csc(NC(=O)Nc2ccccc2Oc2ccccc2)n1)c1ccccc1Cl (stereo not drawn),40.7% (active)
2,CCCc1cc(=S)n2c([nH]c3ccccc32)c1C#N,11.9% (inactive)
3,CC(=O)C1=C(C)NC2=C(C(=O)CC(C)(C)C2)C1C (stereo not drawn),-0.177% (inactive)
4,CCOC(=O)C1=C(C)Nc2sc(C(=O)c3ccc(Br)cc3)c(N)c2C1c1ccc(C(=O)OC)cc1 (stereo not drawn),33.6% (active)
5,COc1ccc(C)cc1NC(=O)c1cc(-c2ccccc2)nc2c1cnn2C(C)C,-10.2% (inactive)
6,COC(=O)c1ccc2nc(-c3cccc(Br)c3)c(Cc3ccc(OC)cc3C)n2c1,20.8% (inactive)
7,CCOc1ccc(NS(=O)(=O)c2ccc(C(=O)NCC3CCCO3)cc2)cc1 (stereo not drawn),-1.46% (inactive)
8,N#CC1=C(SCc2ccc(C#N)cc2)N=C(N)C(c2nc(-c3ccccc3)cs2)C12CCCCC2 (stereo not drawn),39.1% (active)
9,COc1ccc([N+](=O)[O-])cc1NCC(=O)c1ccc(C)cc1,7.38% (inactive)
10,Cc1ccc2nc(SCC(=O)N3CC(C)OC(C)C3)nc(=O)n2c1 (stereo not drawn),-2.71% (inactive)
11,CC(=O)Nc1ccc(C(=O)Nc2nc(-c3cc(C)n(Cc4ccccc4)c3C)cs2)cc1,41.8% (active)
12,CN(C(=O)CC1C(=O)NCCN1Cc1ccc(F)cc1Cl)C1CCCCC1 (stereo not drawn),3.03% (inactive)
13,COc1cccc(C(O)c2nc(-c3ccc(C)c(C)c3)cs2)c1 (stereo not drawn),-4.75% (inactive)
14,O=C(COc1ccc([N+](=O)[O-])cc1)Nc1ccc(N2CCCC2)cc1,42.4% (active)
15,O=C1/C(=C/c2ccc(F)cc2)SC(=S)N1NS(=O)(=O)c1ccccc1,5.39% (inactive)
16,CCn1cc(C(=O)NCC2CCCO2)c(=O)c2cc(S(=O)(=O)N3CCCCC3)ccc21 (stereo not drawn),8.79% (inactive)
17,O=C1CCC(C(=O)N2CCN(c3ccccc3Cl)CC2)CN1CC1CCCCC1 (stereo not drawn),5.68% (inactive)
18,COc1ccc(NC(=O)COc2ccc(C(=O)c3ccc(F)cc3)cc2)cc1S(N)(=O)=O,7.92% (inactive)
19,CCN(CC)c1ccc(C(=O)NNC(=O)CCc2nc3ccccc3c(=O)[nH]2)cc1,-1.03% (inactive)
20,COc1cccc(-n2c(=S)sc3c(=O)n(-c4ccccc4C)c(SCC(=O)O)nc32)c1,-0.498% (inactive)
21,C(=C\c1ccccc1)/CSc1nnc(-c2cccnc2)n1Cc1ccco1,14.6% (inactive)
22,CCC(=C/c1sc2ccc3ccccc3c2[n+]1C)/C=C1\Sc2ccc3ccccc3c2N1C,38.9% (active)

row,Compound,inhibition
1,Cc1cc(C)n2nc(C(=O)Nc3cccc(S(=O)(=O)N4CCOCC4)c3)nc2n1,-1.81% (inactive)
2,CCOc1ccc2nc(NCCNC(=O)C(C)(C)C)c(C)cc2c1,-13.1% (inactive)
3,O=C(CNC(=O)c1cccs1)N/N=C/c1cccc(Br)c1,-5.24% (inactive)
4,Cc1ccc(Cn2cc(CN3CC(N4CCN(C)CC4)CS3(=O)=O)nn2)cc1 (stereo not drawn),-10.5% (inactive)
5,Cc1cccc(N2CCN(C(=O)/C=C/c3ccco3)CC2)c1C,-1.19% (inactive)
6,O=S(=O)(c1ccc(-c2ccccc2)cc1)N1CCCC1,-5.08% (inactive)
7,CC(=O)c1c(C)[nH]c(C(=O)COC(=O)c2cccc(S(=O)(=O)N(C)c3ccccc3)c2)c1C,-2.3% (inactive)
8,O=C1Nc2cc(C(=O)N3CCN(c4ccc(F)cc4)CC3)ccc2NC1CSCc1cccc(F)c1 (stereo not drawn),36.8% (active)
9,COc1ccc(-c2nc3cnccn3c2NC2CCCCC2)cc1-c1cccc(Cl)c1,33.8% (active) and 14.3% (inactive)
10,Cc1ccc(-c2nn(-c3ccccc3)cc2/C=C2\SC(=S)N(CCCCCC(=O)O)C2=O)o1,34.1% (active)
11,Cc1cc(=O)[nH]c(SCc2ccc(Cl)cc2)n1,-4.15% (inactive)
12,O=C1c2cccc(OCC(=O)N3N=C(c4cccs4)CC3c3ccc(F)cc3)c2CCN1Cc1ccccc1 (stereo not drawn),26.5% (inactive)
13,COc1cccc(CNC(C)C(=O)Nc2ccc(S(=O)(=O)N3CCCC3)cc2)c1 (stereo not drawn),0.261% (inactive)
14,COC(=O)CCCC1=CC2=C(c3ccccc3)C(=O)C(C)(OC(=O)C3CCCC3)C(=O)C2=CN1c1ccc(OC)cc1 (stereo not drawn),6.8% (inactive)
15,CC1(C)OC(=O)C2=C(C[C@@H](C3CC3)O[C@H]2c2ccc(Cl)cc2)O1,-7.37% (inactive)
16,CCN(CC)C(=O)c1sc2nc(-c3ccccc3)ccc2c1N,29.7% (active)
17,COc1ccc(/C(=N\O)c2nccc3cc(OC)c(OC)cc23)cc1OC,-0.658% (inactive)
18,CCCn1c(C(C)Nc2nc(-c3ccc(C)cc3)cs2)nc2cc(Cl)c(N3CCCCC3)cc21 (stereo not drawn),30.3% (active)
19,CN1CC(=O)N=C1N,-3.38% (inactive) and -0.141% (inactive)
20,COc1cccc2c1C(=O)c1c(O)c3c(c(O)c1C2=O)CC(O)(C(C)=NNC(=O)c1ccc(Cl)c(Cl)c1)CC3OC1CC(N)C(O)C(C)O1 (stereo not drawn),38.5% (active)
21,CC(=O)N1CCc2ccc(N)cc21,-3.06% (inactive)
22,N#CNC1=NCN(CCc2ccccc2)CN1,3.37% (inactive)
